# This is a sample that favours compounds with a hit; in the whole collection about 1.2% have one here.
# GC-B act: GC-B (human) receptor activation. P20594. HEK293-GC-B cells, CNP EC30, cGMP TR-FRET; 0% at EC30 CNP, 100% saturating CNP. hit rate 0.11% among 370,000. activation, % at 10 µM. AID 1920062;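 active = activation at 10 µM reaching about 35% in either raw or pattern-adjusted values, limit read from the data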
# TLR9-MyD88 block: TLR9-MyD88 interaction inhibition. hit rate 0.21% among 340,000. inhibition, % at 4.98 µM. AID 504734. CHO BLA complementation TLR9-MyD88, CCF4 FRET ratio;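 active = inhibition above the mean over all tested compounds plus 3 SD, cut at about 21% in these data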;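 also: 0% = DMSO only wells and 100% = clavulanate BLA inhibitor control wells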
# NPR1 activator: GC-A (human) enzyme activation; P16066; activation, % at 10 µM; hit rate 0.14% among 370,000; AID 1671463; HEK293 GC-A cells, cGMP TR-FRET, EC30 ANP; 0% at EC30 ANP, 100% saturating ANP; in the data active = activation above about 40%
# TLR4 MyD88 comp: inhibitors of human TLR4-MyD88 binding | AID 861 | O00206+Q99836 | hit rate 0.18% among 200,000 | inhibition, % at 8.4 µM | HeLa CL3-4 TLR4/MyD88 BLA complementation, FRET ratio; in the data active = inhibition above about 25%;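 also: 0% = vehicle and 100% = reference inhibitor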
# Neddylation inh: blocks human cullin neddylation | P61081+Q13564 | TR-FRET cullin neddylation, biochemical | inhibition, % at 25 µM | hit rate 0.58% among 360,000; in the data active = inhibition above about 36%
# NOD2 RIPK2 PPI: inhibitors of human NOD2-RIPK2 interaction. AID 624267. O43353. inhibition, % at 4.98 µM. hit rate 0.38% among 360,000. CHO BLA complementation NOD2-RIPK2, CCF4 ratio; in the data active = inhibition above about 21%;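 also: 0% = vehicle only and 100% = reference blocker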
# TLR4 MyD88 cnf: confirmation of human TLR4-MyD88 binding inhibitors; shares compounds with TLR4 MyD88 comp; HeLa CL3-4 BLA complementation, CCF4 FRET ratio; inhibition, % at 8.4 µM; hit rate 50% among 350;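 active = mean inhibition across three repeat runs above about 25% carried over from the earlier screen, limit read from the data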;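 also: plate controls were DMSO only for no effect and clavulanic acid blocking BLA at full dose for full effect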
# BLA inh HeLa: counter-screen for TLR4-MyD88 inhibitors: beta-lactamase reporter inhibitors; HeLa BLA reporter, CCF4 FRET ratio; inhibition, % at 8.4 µM; hit rate 63% among 350; shares compounds with TLR4 MyD88 comp;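 active = mean inhibition over three repeats above about 26% taken from the earlier screen, limit read from the data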;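 also: HeLa cells stably expressing beta-lactamase reporter as counterscreen for TLR4-MyD88 inhibitors; 0% = DMSO and 100% = clavulanic acid full inhibition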
# TLR9-MyD88 conf: confirmation of human TLR9-MyD88 binding inhibitors. shares compounds with TLR9-MyD88 block. CHO TLR9/MyD88 BLA complementation, CCF4 FRET ratio. inhibition, % at 4.98 µM. hit rate 51% among 680. AID 540250;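 active = mean inhibition across three repeats above about 21% taken from the earlier screen, limit read from the data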;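 also: blue over green emission ratio reports constitutive TLR9 MyD88 association via BLA complementation; 0% = DMSO vehicle wells and 100% = clavulanate BLA inhibitor wells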
# BLA counter-1: non-selective beta-lactamase inhibitors in TLR9-MyD88 counter-screen; shares compounds with TLR9-MyD88 block; CHO-BLA cells, CCF4 FRET ratio, BLA reporter; inhibition, % at 4.98 µM; hit rate 7% among 680; AID 540251;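 active = mean inhibition above a 50% cutoff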;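 also: counterscreen of TLR9-MyD88 hits on CMV-driven BLA in CHO-K1 cells; 0% = DMSO alone and 100% = clavulanate blocking BLA; higher means less blue over green ratio so more BLA blockade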
# TLR9 CHO cytotox: counter-screen for TLR9-MyD88 inhibitors: cytotoxicity in CHO cells | shares compounds with TLR9-MyD88 block | luminescence | inhibition, % at 4.98 µM | hit rate 39% among 680; in the data active = inhibition above about 11%
# NOD2 RIPK2 conf: confirmation of human NOD2-RIPK2 interaction inhibitors; hit rate 70% among 1,200; CHO cells, NOD2-RIPK2 BLA complementation, CCF4 FRET; inhibition, % at 4.98 µM; shares compounds with NOD2 RIPK2 PPI;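 active = mean inhibition across replicates above a set limit taken from the earlier primary screen, cut at about 21% in these data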;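 also: 0% = DMSO-only wells and the high end = clavulanate BLA-blocked wells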
# BLA counter-2: NOD2-RIPK2 counterscreen BLA reporter activity; hit rate 57% among 1,200; inhibition, % at 4.98 µM; shares compounds with NOD2 RIPK2 PPI; CHO BLA reporter, CCF4 FRET ratio; AID 624371;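 active = mean inhibition above the low-control mean inhibition plus three low-control SD, cut at about 11% in these data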;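 also: 0% = DMSO only wells and 100% = clavulanate high control wells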
# Starred values were filed as active, the others as inactive; i = inactive; . = not tested or not shown.
SMILES,GC-B act,TLR9-MyD88 block,NPR1 activator,TLR4 MyD88 comp,Neddylation inh,NOD2 RIPK2 PPI,TLR4 MyD88 cnf,BLA inh HeLa,TLR9-MyD88 conf,BLA counter-1,TLR9 CHO cytotox,NOD2 RIPK2 conf,BLA counter-2
COCc1[nH]nc2c1C(c1ccc(F)cc1)N(c1ccc(OC)cc1)C2=O (configuration not stated),-25.1,.,-13.2,.,.,.,.,.,.,.,.,.,.
COC(=O)c1cc(OC)c(OC)cc1NCC(=O)Nc1ccc(OC)c(OC)c1,1.4,-12.3,1.2,3.2,15.8,-11.3,.,.,.,.,.,.,.
CC(=NNc1nc2ccccc2o1)c1cc2ccccc2cn1,-3.9,60.0*,2.9,.,20.1,42.7*,.,.,67.1*,66.2*,73.5*,90.2*,91.2*
Cc1ccc(-c2c(C(=O)N/N=C/c3cccc(Cl)c3)nnn2-c2nonc2N)cc1,-4.5,-0.2,1.0,.,0.8,14.0,.,.,.,.,.,.,.
O=C(N/N=C\c1c(O)ccc2ccccc12)c1cncc(Br)c1,-13.3,22.5*,-8.2,.,-75.6,11.2,.,.,17.9,15.2,60.0*,.,.
Cc1cccc(NC(=O)CCN2C(=O)c3ccccc3S2(=O)=O)c1C,.,21.4*,.,.,-0.3,-14.9,.,.,4.0,1.4,-1.2,.,.
Cc1cccc(NCCC(=O)c2ccc(Br)cc2)c1,-9.3,8.0,3.2,-10.9,-3.4,-2.2,.,.,.,.,.,.,.
CC(=O)Oc1ccc(-c2cc3c(OC(C)=O)cc(OC(C)=O)cc3oc2=O)cc1,0.3,37.0*,9.2,.,.,41.5*,.,.,22.9*,25.7,3.4,52.9*,56.9*
Cc1ccc(C(=O)NCc2ccc3c(c2)OCO3)c(Cl)c1,0.6,-1.8,4.3,.,1.8,-7.7,.,.,.,.,.,.,.
O=c1[nH]c2ccccc2nc1/C=C/c1ccc(O)cc1,-3.2,36.1*,-6.5,35.7*,20.0,38.3*,30.1*,52.9*,19.2,20.9,6.3,42.0*,52.6*
CNC(=O)c1nnsc1S(=O)c1ccc(Cl)cc1 (configuration not stated),1.7,45.9*,11.1,7.0,4.4,56.9*,.,.,50.7*,4.2,97.2*,53.8*,27.6*
COc1ccc(-c2cc(N)n(S(=O)(=O)c3c(F)c(F)c(F)c(F)c3F)n2)cc1OC,29.1,18.0,18.5,27.4*,-0.3,59.4*,17.1,-10.6,.,.,.,85.6*,18.5*
O=c1nc2c(O)cccn2c2c1c(=O)[nH]c1ccccc12,-5.2,21.9*,-6.8,10.1,17.5,29.2*,.,.,8.4,8.3,-1.8,33.3*,27.2*
Cc1nn(-c2ccccc2)c(N)c1C1(O)C(=O)N(C(C)C)c2ccccc21 (configuration not stated),7.6,-6.2,3.8,9.7,-2.4,1.6,.,.,.,.,.,.,.
CN(C)c1ccc(/C=C/c2nc3ccccc3s2)cc1,.,30.3*,.,44.5*,15.8,21.5*,43.8*,67.6*,46.3*,59.2*,25.5*,57.0*,69.7*
COCc1cc(N2CCNC[C@H]2C)ccc1N1CCN(Cc2ccccc2)[C@H](C)C1,5.1,.,0.8,.,.,.,.,.,.,.,.,.,.
C=CCCC1CN(CC=C)S(=O)(=O)c2c(F)cccc2O1 (configuration not stated),0.4,.,-4.6,.,.,.,.,.,.,.,.,.,.
O=C(NCc1ccccc1)C(c1cccc2ccccc12)n1c(=O)c(-c2ccccc2)nc2ccccc21 (configuration not stated),-4.2,.,-3.0,.,-211.3,-13.6,.,.,.,.,.,.,.
Cc1sc2ncnc(N/N=C/c3ccc(O)cc3)c2c1C,-6.4,-1.6,-5.0,4.2,-16.3,-20.8,.,.,.,.,.,.,.
CC(C)(C)c1ccc(C(=O)Nc2ccc3c(c2)C(=O)NC3=O)cc1,-9.3,-8.2,-5.1,.,.,1.4,.,.,.,.,.,.,.
COc1ccc(C2=CC(c3ccc(C)cc3)n3nnnc3N2)cc1 (configuration not stated),.,25.9*,.,7.5,.,26.9*,.,.,4.6,7.1,-1.6,.,.
Cc1[nH]c2ccccc2c1/C=N/Nc1ccc([N+](=O)[O-])cc1,-11.0,25.8*,-11.2,31.0*,-36.4,28.1*,23.9,42.6*,16.9,14.6,3.9,30.4*,42.5*
O=C(/C=C/c1cccc(Cl)c1)c1ccc([N+](=O)[O-])o1,4.5,25.8*,9.4,.,i,52.1*,.,.,21.4*,4.0,95.6*,87.8*,19.4*
Cc1cc(Cl)n2c(nc3ccccc32)c1C#N,-4.8,-3.9,3.5,45.3*,.,23.3*,52.1*,55.9*,.,.,.,86.5*,62.7*
CC(=O)C1=C(C)NC(=O)CC1c1ccc(Br)cc1 (configuration not stated),-3.0,4.2,1.2,7.5,-4.6,4.4,.,.,.,.,.,.,.
SMILES,GC-B act,TLR9-MyD88 block,NPR1 activator,TLR4 MyD88 comp,Neddylation inh,NOD2 RIPK2 PPI,TLR4 MyD88 cnf,BLA inh HeLa,TLR9-MyD88 conf,BLA counter-1,TLR9 CHO cytotox,NOD2 RIPK2 conf,BLA counter-2
Cn1nc(C(C)(C)C)cc1N1C(=O)CCC1(C)C(=O)Nc1ccc2ccccc2c1 (configuration not stated),-3.1,.,3.5,.,6.6,3.2,.,.,.,.,.,.,.
COc1cccc(C(=O)Nn2c(-c3cccs3)nc3ccccc3c2=O)c1OC,1.9,5.9,-4.7,-3.4,5.2,3.5,.,.,.,.,.,.,.
CCc1ccc(NC(=O)c2nc(S(=O)(=O)Cc3ccccc3)ncc2Cl)cc1,4.3,46.9*,25.7,.,1.1,96.3*,.,.,50.5*,31.2,97.6*,93.6*,39.9*
COc1cc(/C=C/C(=O)CC(=O)/C=C/c2ccc(O)c(OC)c2)ccc1O,0.3,28.4*,1.1,32.1*,9.1,37.0*,20.0,42.7*,30.2*,26.3,7.4,59.2*,61.0*
CCCCNC(=O)c1nn(-c2ccccc2OC)c(=O)c2ccccc12,5.7,23.8*,2.0,25.7*,2.2,26.1*,19.8,23.2,13.6,18.3,1.2,23.0*,23.7*
Cc1nc(N2N=C3/C(=C/c4ccc(F)cc4)CCCC3C2c2ccc(F)cc2)sc1C(=O)N(C)C (configuration not stated),15.2,20.7,15.2,41.5*,.,42.4*,37.4*,64.8*,.,.,.,57.2*,65.0*
CC(C)CC(CCOCCO)NC(=O)OCc1ccccc1[N+](=O)[O-] (configuration not stated),-6.3,.,-0.9,.,.,.,.,.,.,.,.,.,.
